This note sets out measurements from the OligoGym collection.
Further: reference of the scale not given here.

One assay deals with CTNNBL1. The experiment in a line: pooled miR-30 sensor sort-seq; sequence = guide strand. Particulars: shRNA.
In turn, TTTTTTTGTCATCATCCGCTTC had a sensor-assay potency score (higher = more potent) of -0.298.

The sequence AAGCACATCGATTCCATCCAGC registered a sensor-assay potency score (higher = more potent) of -0.642.

The sequence TGTATTATCGTGTCCGAGCAAG showed a sensor-assay potency score (higher = more potent) of -1.35.

As for TACTCCTTGATGATATGCCTGA, the sensor-assay potency score (higher = more potent) is -0.148.

As to ATCTGTATTATCGTGTCCGAGC, the sensor-assay potency score (higher = more potent) is -1.22.

In the case of TTGTCTGGAAACTTAATCCGCA, the sensor-assay potency score (higher = more potent) is -0.219.

The target in another assay is CTSB. The description is as above. The conditions noted are these: shRNA.
The sequence TTCTGATTCGATTCCACAGTGA gave a sensor-assay potency score (higher = more potent) of -0.73.

Turning to TTCCACAGTGATCCTGTCCTCT, the sensor-assay potency score (higher = more potent) was -0.145.

Take TAGTTGACCAGCTCATCCGACA: the sensor-assay potency score (higher = more potent) was -0.966.

The sequence TGACGTGTTGGTACACTCCTGA registered a sensor-assay potency score (higher = more potent) of 0.569.

TTCTCGCTATTGGAGACGCTGT showed a sensor-assay potency score (higher = more potent) of -1.66.

TCGGTAAACATAACTCTCTGGG yielded a sensor-assay potency score (higher = more potent) of -0.352.

TCACAGATCTTGCTACACTTGG returned a sensor-assay potency score (higher = more potent) of -0.121.

Turning to TTGTCCTGTTTGTAGGTCGGGC, the sensor-assay potency score (higher = more potent) was -0.855.

As to TTTCTTGTCCAGAAGTTCCAAG, the sensor-assay potency score (higher = more potent) was -1.12.

Turning to TCTCTGATCTCTTTGATGGTGG, the sensor-assay potency score (higher = more potent) was -0.142.

TTCTATTAAAGAATCATGCTGA displayed a sensor-assay potency score (higher = more potent) of 0.656.

TTGTAGGTCGGGCTGTAGCCAG registered a sensor-assay potency score (higher = more potent) of -1.22.

For the sequence TTGTAGAGCAGGAAGTCCGAAT, the sensor-assay potency score (higher = more potent) was -0.653.

ATAGTTGACCAGCTCATCCGAC registered a sensor-assay potency score (higher = more potent) of -0.423.

With TGTTGGTACACTCCTGACTTGT, the sensor-assay potency score (higher = more potent) was -1.2.

In the case of TTGTCCAGAAGTTCCAAGCTTC, the sensor-assay potency score (higher = more potent) was -0.113.

TTTGTTGACATAGTTGACCAGC yielded a sensor-assay potency score (higher = more potent) of -0.0911.

For TTTTCTTGTCCAGAAGTTCCAA, the sensor-assay potency score (higher = more potent) is -0.152.

TTGGTGTGGATGCAGATCCGGT displayed a sensor-assay potency score (higher = more potent) of -1.05.

In the case of TTTTTGTAGATCTCGGCCATGA, the sensor-assay potency score (higher = more potent) is -0.154.

TATCCGTAGTGCTTGTCCTGTT returned a sensor-assay potency score (higher = more potent) of -0.438.

The sequence TAAACATAACTCTCTGGGGTGG registered a sensor-assay potency score (higher = more potent) of -0.755.

In turn, TAACTTGACAGGGTGAAGCTGT yielded a sensor-assay potency score (higher = more potent) of -0.16.

Turning to TTGGCAACCAGCCAGTAGGGTG, the sensor-assay potency score (higher = more potent) is -1.27.
